Tests used:
Assay in all cases: lowest phenotypically active concentration; higher = less potent
Settings in all cases: treatment time: 24 h
[1] = test system: HepG2-ACTB-RAB5A
Outline: (§1)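 Fifteen reporter lines derived from A549, HepG2 and WPMY1 cells by gene editing, carrying BFP for segmentation plus GFP and RFP/FusionRed markers, were exposed to 0.3, 1, 3 or 9 µM for 24 h in four wells each and imaged live. Live-cell features from each well were normalised to solvent control wells. A well set counted as deviating when ≥3 of 4 wells lay beyond the 95th percentile of control Euclidean distances, and as reproducible when the median replicate Pearson correlation exceeded the 95th percentile of non-replicates. Phenotypic activity was assigned only when both criteria were met.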

[2] = test system: HepG2-CANX-COX4
Outline: as §1

[3] = test system: HepG2-GM130-SQSTM1
Outline: as §1

[4] = test system: HepG2-TP53BP1-CLTA
Outline: as §1

[5] = test system: HepG2-TUBA1B-RELA
Outline: as §1

[6] = test system: WPMY1-ACTB-RAB5A
Outline: as §1

[7] = test system: WPMY1-CANX-COX4
Outline: as §1

[8] = test system: WPMY1-GM130-SQSTM1
Outline: as §1

[9] = test system: WPMY1-TP53BP1-CLTA
Outline: as §1

[10] = test system: WPMY1-TUBA1B-RELA
Outline: as §1

| SMILES | lowest phenotypically active concentration [1] [µM] | lowest phenotypically active concentration [2] [µM] | lowest phenotypically active concentration [3] [µM] | lowest phenotypically active concentration [4] [µM] | lowest phenotypically active concentration [5] [µM] | lowest phenotypically active concentration [6] [µM] | lowest phenotypically active concentration [7] [µM] | lowest phenotypically active concentration [8] [µM] | lowest phenotypically active concentration [9] [µM] | lowest phenotypically active concentration [10] [µM] |
| --- | --- | --- | --- | --- | --- | --- | --- | --- | --- | --- |
| CCc1cc(-c2n[nH]c(C)c2-c2ccc3c(c2)OCCO3)c(O)cc1O | 3 | 3 | 3 | 3 | 9 | 3 | 3 | 3 | 3 | 3 |
| Cc1cc(Nc2nc(N[C@@H](C)c3ncc(F)cn3)ncc2Cl)n[nH]1 | 1 | 3 | 3 | ≤ 0.3 | 1 | 3 | 9 | 9 | 3 | 3 |
| Nc1nc(S)c2[nH]cnc2n1 [thioguanine] | 9 | 1 | 1 | 1 | 1 | 1 | 1 | 1 | 9 | 9 |
| CN(C)CCCNc1c2c(=O)n(C)c(=O)nc-2n(C)c2ccccc12 | 9 | 9 | 9 | 9 | 9 | 9 | 9 | 9 | 9 | 3 |
| CC(=O)c1c(C)c2cnc(Nc3ccc(N4CCNCC4)cn3)nc2n(C2CCCC2)c1=O | ≤ 0.3 | ≤ 0.3 | ≤ 0.3 | ≤ 0.3 | ≤ 0.3 | 9 | 3 | 9 | 9 | 9 |
| COc1cccc(-c2cc(F)ccc2[C@H]2Cc3nc(N)nc(C)c3C(=O)N2)n1 | ≤ 0.3 | ≤ 0.3 | ≤ 0.3 | ≤ 0.3 | ≤ 0.3 | ≤ 0.3 | ≤ 0.3 | ≤ 0.3 | ≤ 0.3 | ≤ 0.3 |
| O=C(CCCCCCC(=O)Nc1cccnc1)NO [Pyroxamide] | 3 | 3 | 3 | 3 | 3 | 9 | 3 | 3 | 3 | 3 |
| C/C=C1\NC(=O)[C@H]2CSSCCC=C[C@H](CC(=O)N[C@H](C(C)C)C(=O)N2)OC(=O)[C@H](C(C)C)NC1=O | ≤ 0.3 | ≤ 0.3 | ≤ 0.3 | ≤ 0.3 | ≤ 0.3 | ≤ 0.3 | ≤ 0.3 | ≤ 0.3 | ≤ 0.3 | ≤ 0.3 |
| COc1cc(N2CCN(C)CC2)ccc1Nc1nccc(-c2cn(C)c3cnccc23)n1 | 3 | 1 | 1 | 1 | 1 | 1 | ≤ 0.3 | 1 | 1 | 1 |
| COCc1c(C(C)C)nc(C(C)C)c(/C=C/[C@@H](O)C[C@@H](O)CC(=O)O)c1-c1ccc(F)cc1 [cerivastatin] | ≤ 0.3 | ≤ 0.3 | ≤ 0.3 | ≤ 0.3 | ≤ 0.3 | ≤ 0.3 | ≤ 0.3 | ≤ 0.3 | ≤ 0.3 | ≤ 0.3 |
| CN(C)c1ccc(C(=O)NCCCCCCC(=O)NO)cc1 | ≤ 0.3 | ≤ 0.3 | 1 | 1 | ≤ 0.3 | 1 | ≤ 0.3 | ≤ 0.3 | ≤ 0.3 | ≤ 0.3 |
| Cc1cc(C)cc(C(=O)NOCCCCCC(=O)NO)c1 | ≤ 0.3 | ≤ 0.3 | 1 | 1 | ≤ 0.3 | 1 | ≤ 0.3 | ≤ 0.3 | ≤ 0.3 | ≤ 0.3 |
| O=C1Cc2c([nH]c3ccc(Br)cc23)-c2ccccc2N1 [Kenpaullone] | 3 | 1 | 3 | 3 | 1 | 1 | 1 | 1 | 1 | 3 |
| Cc1c(C(=O)N2CCOc3ccc(-c4ccc(N)nc4)cc3C2)ccc(S(C)(=O)=O)c1F | 3 | 3 | 3 | 9 | 3 | 3 | 3 | 3 | 3 | 9 |

From the supplement of paper PMC7411054
